Among all 320,000 compounds or so, about 55 (0.02%) were called active. Inconclusive results (about 3%) are left out. Cut-off read from the data, not from the text of the source: active = potentiation above about 80%; inconclusive = between about 30% and that limit; inactive = weaker than that. The entries come from a sample that favours actives as a whole.
The molecules below were run against Transient receptor potential cation channel subfamily V member 1 (Homo sapiens) (UniProt Q8NER1) (assay: HTS Assay for Compounds that Act as Potentiators of the Vanilloid Receptor 1). Settings: TRPV1-expressing cells, Fluo-8 calcium influx, capsaicin EC20 potentiation; at 8.33 µM; active compounds read high.
Sequence of Transient receptor potential cation channel subfamily V member 1 (Homo sapiens) (Q8NER1 whole entry, looked up): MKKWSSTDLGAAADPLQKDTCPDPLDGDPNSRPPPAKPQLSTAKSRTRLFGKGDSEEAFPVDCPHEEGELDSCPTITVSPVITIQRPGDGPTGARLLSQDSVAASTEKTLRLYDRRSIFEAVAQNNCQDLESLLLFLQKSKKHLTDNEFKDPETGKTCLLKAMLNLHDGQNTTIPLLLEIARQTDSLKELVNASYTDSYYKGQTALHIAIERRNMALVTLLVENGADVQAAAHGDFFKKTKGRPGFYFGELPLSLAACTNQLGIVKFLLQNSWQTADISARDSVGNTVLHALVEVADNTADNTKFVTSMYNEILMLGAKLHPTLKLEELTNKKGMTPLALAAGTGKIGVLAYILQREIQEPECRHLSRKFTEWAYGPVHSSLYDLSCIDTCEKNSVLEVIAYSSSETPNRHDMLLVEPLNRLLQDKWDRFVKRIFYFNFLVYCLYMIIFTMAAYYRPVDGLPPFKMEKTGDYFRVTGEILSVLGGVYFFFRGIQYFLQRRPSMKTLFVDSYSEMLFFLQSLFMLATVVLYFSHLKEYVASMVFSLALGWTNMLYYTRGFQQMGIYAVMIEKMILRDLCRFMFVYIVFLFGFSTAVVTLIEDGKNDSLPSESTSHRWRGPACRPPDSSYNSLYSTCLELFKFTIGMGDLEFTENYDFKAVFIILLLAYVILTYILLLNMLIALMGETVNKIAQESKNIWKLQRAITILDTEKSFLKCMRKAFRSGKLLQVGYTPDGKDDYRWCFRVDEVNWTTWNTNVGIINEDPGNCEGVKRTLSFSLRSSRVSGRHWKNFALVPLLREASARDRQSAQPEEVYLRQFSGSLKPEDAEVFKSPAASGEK
Excerpt: The transient receptor potential ion channel, family V, number 1, (TRPV1) is one of the most important molecular transducers of painful stimuli and a potential target for analgesic drug development. Although recent clinical trials with orthosteric antagonists have not produced a successful drug because of a hyperthermia side effect and their tendency to block thermal noxious pain, this ion channel is undeniably well placed in the pain pathway, and the idea of blocking pain signals before they enter the CNS is an excellent concept and of proven efficacy when TRPV1 agonists are used. We propose a new approach involving allosteric modulation to impose an activity-dependent constraint within the context of inflammation and tissue damage that would alter the responsiveness of the channel in a way that an orthosteric vanilloid antagonist cannot achieve. We believe that the allosteric modulator approach has not been explored for this target. The main goal of this proposal is to identify additional, new, potent allosteric modulators of TRPV1 that can be used to investigate TRPV1 function. Our recent report provides evidence of proof of concept, but the compounds are just at the edge of utility in terms of potency. […] The question of whether they can be used as analgesic agents is complex, but if suitable compounds are identified then testing for analgesic properties will be conducted. NIH Chemical Genomics Center [NCGC] NIH Molecular Libraries Probe Centers Network [MLPCN] MLPCN Grant: MH089480-1A1 Assay Submitter (PI): Michael Iadarola, National Institute of Dental and Cranofacial Research
Upon TRPV1 activation in TRPV1 cells, the channel opens and extracellular cations flow through the channel into the cytosol. A calcium binding dye (Fluo-8) becomes fluorescent when bound to calcium. This dye is pre-loaded into cells and is used as a marker for calcium influx. The amount of accumulated calcium is precisely quantified using the FDSS kinetic reader and the calcium dye. For the HTS assay, freshly prepared cells are plated at a density of 2000/well in 3 ul medium in 1536-well plates and cultured overnight at 35.5C. Cells will be loaded with 1 ul of the homogeneous calcium dye (ABD Bioquest) at room temperature for 40 to 90 minutes. Plates will be loaded into the FDSS kinetic reader and a 1 sec / cycle for 10 second baseline signal will be measured. Compound library will then be added with a pintool at 23 nl and measured kinetically for 3 minutes. This portion of the read is considered the agonist portion of the screen. Following the 3 minutes of incubation, an on board pipettor will deliver 1 ul of capsaicin for a final concentration equal to the EC20. Signal will be measured kinetically for an additional 2 minutes. This portion of the read is considered the allosteric enhancer portion of the screen. The FDSS reader has a standard filter set capable of measuring calcium bound Fluo-8 (ex=480 and em=520 nm).
Note: 0% is about no effect.

potentiation, inactive:
CCOC(=O)C1=C(COC(=O)[C@H](C)NS(=O)(=O)c2ccccc2F)NC(=O)NC1C (stereo not given in full) -3.56%
COc1ccccc1/C=C/C(=O)OCC(=O)NC1CCCCCC1 -11.2%
Cc1cccc(Nc2nnc(SCC(=O)c3c(N)n(C4CC4)c(=O)[nH]c3=O)s2)c1C 22.3%
O=C(NCc1ccccc1CN1CCCC1)C1CCN(S(=O)(=O)c2ccc(Cl)cc2)CC1 1.5%
O=c1ccc(S(=O)(=O)N2CCCC2)cn1Cc1nc(-c2ccccc2)no1 -29.3%
O=C(NCc1ccccc1CN1CCCC1)c1cccc(S(=O)(=O)Nc2ccc(F)cc2)c1 -2.77%
COc1cccc(-n2c(SCC(=O)NC3CCS(=O)(=O)C3)nc3ccccc3c2=O)c1 (stereo not given) 7.53%
CCCCn1c(SCC(=O)N2CCCC2=O)nc2cc(S(N)(=O)=O)ccc21 -9.34%
O=C(COC(=O)Cc1ccccc1F)NCCc1ccccc1 -16%
O=S(=O)(Nc1cc(Cl)ccc1N1CCOCC1)c1ccccc1Cl 28.9%
COc1cccc(C(=O)c2sc3nc(-c4ccccc4)cc(C(F)(F)F)c3c2N)c1 -4.5%
O=C(NCCc1ccc(F)cc1)c1ccc2nccnc2c1 -3.52%
CCN(CC)S(=O)(=O)c1ccc(OC)c(NC(=O)CCc2c(C)noc2C)c1 -15%
COC(=O)c1cc(Oc2ccc(S(=O)(=O)N3CCOCC3)cc2[N+](=O)[O-])cc(C(=O)OC)c1 10.8%
COc1cccc(C(=O)n2ccc(-c3cccs3)n2)c1 -6.21%
Cc1ccc(C(=O)NCC(c2cccs2)N(C)C)cc1S(=O)(=O)N1CCOCC1 (stereo not given) 2.03%
CCN(c1ccccc1)S(=O)(=O)c1cccc(C(=O)NCc2ccccc2CN2CCOCC2)c1 -5.32%
CCNC(=O)N1CCN(S(=O)(=O)c2ccc3c(c2)OCCCO3)CC1 4.26%
O=C(OCC(=O)N1CCc2ccccc21)c1ccc([N+](=O)[O-])cc1 -20.6%
O=C(O[C@@H]1[C@H](Cc2ccccc2)NS(=O)(=O)[C@H]2C[C@@H]3C=C[C@]12O3)c1ccccc1Br 3.92%
